SRC1 TRFRET art = TR-FRET detection interference compounds, primary screen, artefact control for PPARgamma SRC-1 recruitment agonists, biochemical, TR-FRET emission ratio | TR-FRET detection artefact counter-screen; active compounds read high | TR-FRET ratio at 8 µM | hit rate 0.34% among 99,000 | AID 1051, 2008; in the data active = TR-FRET ratio above about 2300
PPARg SRC1 recr = PPARgamma agonists recruiting SRC-1 coactivator, primary screen, biochemical; PPARgamma-SRC-1 coactivator recruitment biochemical assay; activation, % at 8 µM; Peroxisome proliferator-activated receptor gamma (Homo sapiens), P37231; hit rate 0.41% among 200,000; in the data active = activation above about 19%
Target sequence (P37231 whole entry, looked up): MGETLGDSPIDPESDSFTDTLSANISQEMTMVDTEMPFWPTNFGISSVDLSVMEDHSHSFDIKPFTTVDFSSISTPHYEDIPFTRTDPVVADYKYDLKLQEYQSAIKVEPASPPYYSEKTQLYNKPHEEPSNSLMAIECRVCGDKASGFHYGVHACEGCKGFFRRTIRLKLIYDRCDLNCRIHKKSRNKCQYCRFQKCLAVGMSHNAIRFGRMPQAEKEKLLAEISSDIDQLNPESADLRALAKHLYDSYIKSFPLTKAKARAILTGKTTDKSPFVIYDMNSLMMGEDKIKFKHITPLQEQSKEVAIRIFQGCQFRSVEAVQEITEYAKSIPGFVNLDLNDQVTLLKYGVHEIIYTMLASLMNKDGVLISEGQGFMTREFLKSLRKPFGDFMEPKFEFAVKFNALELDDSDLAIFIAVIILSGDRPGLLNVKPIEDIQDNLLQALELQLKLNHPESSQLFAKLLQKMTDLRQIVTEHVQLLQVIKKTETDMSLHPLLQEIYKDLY
SRC2 TRFRET art = TR-FRET signal artefacts, primary screen, artefact control for PPARgamma SRC-2 agonist project, biochemical. TR-FRET artefact counter-screen; active compounds read high. hit rate 0.4% among 200,000. TR-FRET ratio at 8 µM
PPARg SRC3 recr = PPARgamma agonists recruiting SRC-3 coactivator, primary screen, biochemical; Peroxisome proliferator-activated receptor gamma (Homo sapiens), P37231; biochemical PPARgamma/SRC-3 coactivator recruitment assay; activation, % at 8 µM; hit rate 0.26% among 200,000; AID 731, 2007; in the data active = activation above about 23%
SRC3 TRFRET art = TR-FRET detection interference compounds, artefact control for PPARgamma SRC-3 recruitment agonists, biochemical, TR-FRET ratio; TR-FRET artefact counter-screen, PPARgamma/SRC-3 format; active compounds read high; TR-FRET ratio at 8 µM; hit rate 0.39% among 99,000; AID 1048, 2008
PPARg SRC-2 ag = agonists of PPARg-SRC-2 recruitment, primary screen, biochemical, HTS; Peroxisome proliferator-activated receptor gamma (Homo sapiens), P37231; PPARgamma LBD-SRC-2 recruitment; activation, % at 8 µM; hit rate 0.34% among 200,000; in the data active = activation above about 22%
PPARg SRC2 conf = agonists of PPARgamma SRC-2 coactivator recruitment, confirmation, biochemical, HTS; shares compounds with PPARg SRC3 recr; biochemical SRC-2 recruitment by PPARgamma; activation, % at 8 µM; hit rate 52% among 790; AID 1297, 2008; in the data active = activation above about 22%
PPARg SRC1 conf = PPARgamma agonists recruiting SRC-1 coactivator, confirmation, biochemical; shares compounds with PPARg SRC3 recr; PPARgamma–SRC-1 coactivator recruitment biochemical assay; activation, % at 8 µM; hit rate 43% among 790; AID 1300, 2008; in the data active = activation above about 20%
PPARg SRC3 conf = PPARgamma-driven SRC-3 coactivator recruitment agonists, confirmation, biochemical | shares compounds with PPARg SRC3 recr | activation, % at 8 µM | AID 1301, 2008 | biochemical PPARgamma-SRC-3 coactivator recruitment, agonist mode | hit rate 29% among 790; in the data active = activation above about 24%
Numbers stand for hits. This is a sample that favours compounds with a hit; in the whole collection about 0.9% have one here. Rule as the data show it, unless noted: active = TR-FRET ratio above about 2000; inactive = the rest.

For CN(C)c1ccc(N/C=C/C(=O)c2ccco2)cc1 the results were PPARg SRC1 recr inactive, SRC2 TRFRET art inactive, PPARg SRC3 recr inactive, PPARg SRC-2 ag 24, PPARg SRC2 conf inactive, PPARg SRC1 conf inactive and PPARg SRC3 conf inactive.
O=C(NCc1ccncc1)C(=O)N/N=C/c1cccnc1 was read as SRC1 TRFRET art inactive, PPARg SRC1 recr inactive, SRC2 TRFRET art inactive, PPARg SRC3 recr inactive, SRC3 TRFRET art inactive and PPARg SRC-2 ag inactive.
O=C(NCc1ccco1)c1cc(-c2ccncc2)nc2ccccc12 was read as PPARg SRC1 recr inactive, SRC2 TRFRET art inactive, PPARg SRC3 recr inactive and PPARg SRC-2 ag inactive.
`O=C(c1cc2c(s1)-c1ccccc1OC2)N1CCN(c2ccccn2)CC1` gave PPARg SRC1 recr 30, SRC2 TRFRET art 2008, PPARg SRC3 recr 30, PPARg SRC-2 ag 22, PPARg SRC2 conf 34, PPARg SRC1 conf 30 and PPARg SRC3 conf inactive.
For COC(=O)c1nnn(-c2ccccc2)c1N the results were PPARg SRC1 recr inactive, SRC2 TRFRET art inactive, PPARg SRC3 recr inactive and PPARg SRC-2 ag inactive.
Cc1ccc(N=c2ssnc2Cl)cc1 was read as PPARg SRC1 recr inactive, SRC2 TRFRET art inactive, PPARg SRC3 recr inactive and PPARg SRC-2 ag inactive.
Screening Cc1onc(-c2c(F)cccc2Cl)c1C(=O)Nc1nnc(-c2ccccc2)s1 returned PPARg SRC1 recr inactive, SRC2 TRFRET art inactive, PPARg SRC3 recr 26, PPARg SRC-2 ag inactive, PPARg SRC2 conf 26, PPARg SRC1 conf 25 and PPARg SRC3 conf inactive.
`Cc1cn(S(=O)(=O)c2ccc(Br)c3ccccc23)cn1` gave PPARg SRC1 recr 31, SRC2 TRFRET art 2712, PPARg SRC3 recr 52, PPARg SRC-2 ag 49, PPARg SRC2 conf 40, PPARg SRC1 conf 26 and PPARg SRC3 conf 28.
Screening CN(C)c1ccc(N/C=C/C(=O)c2ccc(F)cc2)cc1 returned PPARg SRC1 recr inactive, SRC2 TRFRET art inactive, PPARg SRC3 recr 27, PPARg SRC-2 ag inactive, PPARg SRC2 conf inactive, PPARg SRC1 conf inactive and PPARg SRC3 conf inactive.
O=C(NC1CCCCC1)C(c1ccc(F)cc1)N(Cc1ccco1)C(=O)CN1C(=O)c2ccccc2S1(=O)=O (stereo not drawn) was read as SRC1 TRFRET art inactive, PPARg SRC1 recr inactive, SRC2 TRFRET art inactive, PPARg SRC3 recr inactive, SRC3 TRFRET art inactive and PPARg SRC-2 ag inactive.
`Cc1csc(NC(=O)CSc2nnc(NC(=O)COc3ccccc3)s2)n1` gave SRC1 TRFRET art inactive, PPARg SRC1 recr inactive, SRC2 TRFRET art inactive, PPARg SRC3 recr inactive, SRC3 TRFRET art inactive and PPARg SRC-2 ag inactive.
Screening Nc1c(C(=O)Nc2ccc(Br)cc2)sc2nc(-c3ccco3)ccc12 returned PPARg SRC1 recr inactive, SRC2 TRFRET art inactive, PPARg SRC3 recr inactive, PPARg SRC-2 ag 22.6, PPARg SRC2 conf inactive, PPARg SRC1 conf inactive and PPARg SRC3 conf inactive.
Screening Cc1cccc[n+]1C1C(c2ccccc2)C(C#N)=C(C(=C=[N-])C#N)NC1(O)C1CC1 (stereo not drawn) returned PPARg SRC1 recr inactive, SRC2 TRFRET art 2096, PPARg SRC3 recr 29, PPARg SRC-2 ag 26, PPARg SRC2 conf 30, PPARg SRC1 conf 20 and PPARg SRC3 conf inactive.
